From the supplement of paper PMC8728848
Many of the other results were omitted from the sample, so the strongest signals are more common in it than they were.

Assays:
Experiment in all cases: glycan array binding signal (z-score within array); higher = stronger binding
Conditions in all cases: glycan notation: IUPAC condensed, linker removed
[1] = target: Fuc(a1-2)Gal(b1-3)GalNAc(b1-3)Gal(a1-4)Gal(b1-4)Glc
Summary of the method: (§1)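 Glycan array binding is given as a within-array Z-score, which can be read as non-binding when negative. The arrays, 3228 of them, came from the Consortium for Functional Glycomics database and were retained only where the protein sequence was available. Z-scores were averaged across arrays of the same protein sequence at different concentrations or buffers and across linkers.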

[2] = target: Fuc(a1-2)Gal(b1-3)GlcNAc6S
Summary of the method: as §1

[3] = target: Fuc(a1-2)Gal(b1-3)[Fuc(a1-4)]GlcNAc(b1-2)Man(a1-3)[Fuc(a1-2)Gal(b1-3)[Fuc(a1-4)]GlcNAc(b1-2)Man(a1-6)]Man(b1-4)GlcNAc(b1-4)[Fuc(a1-6)]GlcNAc(b1-4)[Fuc(a1-6)]GlcNAc
Summary of the method: as §1

[4] = target: Fuc(a1-2)Gal(b1-4)GlcNAc(b1-3)Gal(b1-4)GlcNAc(b1-3)Gal(b1-4)GlcNAc
Summary of the method: as §1

[5] = target: Fuc(a1-2)Gal6S(b1-4)Glc6S
Summary of the method: as §1

Fuc(a1-2)[Gal(a1-3)]Gal = target: Fuc(a1-2)[Gal(a1-3)]Gal
Summary of the method: as §1

[6] = target: Fuc(a1-2)[GalNAc(a1-3)]Gal(b1-4)[Fuc(a1-3)]GlcNAc(b1-3)GalNAc
Summary of the method: as §1

[7] = target: Fuc(a1-3)[Gal3S(b1-4)]GlcNAc6S
Summary of the method: as §1

Fuc(a1-4)GlcNAc = target: Fuc(a1-4)GlcNAc
Summary of the method: as §1

[8] = target: Gal(a1-3)Gal(b1-4)GlcNAc(b1-2)Man(a1-3)[Gal(a1-3)Gal(b1-4)GlcNAc(b1-2)Man(a1-6)]Man(b1-4)GlcNAc(b1-4)GlcNAc
Summary of the method: as §1

[9] = target: Gal(a1-3)Gal(b1-4)[Fuc(a1-3)]GlcNAc(b1-2)Man(a1-3)[Gal(a1-3)Gal(b1-4)[Fuc(a1-3)]GlcNAc(b1-2)Man(a1-6)]Man(b1-4)GlcNAc(b1-4)GlcNAc
Summary of the method: as §1

Gal(a1-3)GalNAc = target: Gal(a1-3)GalNAc
Summary of the method: as §1

[10] = target: Gal(a1-4)Gal(b1-4)GlcNAc(b1-2)Man(a1-3)[Gal(a1-4)Gal(b1-4)GlcNAc(b1-2)Man(a1-6)]Man(b1-4)GlcNAc(b1-4)GlcNAc
Summary of the method: as §1

[11] = target: Gal(a1-4)Gal(b1-4)GlcNAc(b1-3)Gal(b1-4)Glc
Summary of the method: as §1

[12] = target: Gal(b1-3)GlcNAc(b1-3)Gal(b1-4)GlcNAc(b1-2)[Gal(b1-3)GlcNAc(b1-3)Gal(b1-4)GlcNAc(b1-6)]Man(a1-6)[Gal(b1-3)GlcNAc(b1-3)Gal(b1-4)GlcNAc(b1-2)Man(a1-3)]Man(b1-4)GlcNAc(b1-4)[Fuc(a1-6)]GlcNAc
Summary of the method: as §1

[13] = target: Gal(b1-4)GalNAc(b1-3)[Fuc(a1-2)]Gal(b1-4)GlcNAc
Summary of the method: as §1

[14] = target: Gal(b1-4)GlcNAc(b1-2)[Gal(b1-4)GlcNAc(b1-6)]Man(a1-6)[Gal(b1-4)GlcNAc(b1-2)Man(a1-3)]Man(b1-4)GlcNAc(b1-4)[Fuc(a1-6)]GlcNAc
Summary of the method: as §1

[15] = target: Gal(b1-4)GlcNAc(b1-3)Gal(b1-3)GalNAc
Summary of the method: as §1

[16] = target: Gal(b1-4)GlcNAc(b1-3)Gal(b1-4)GlcNAc(b1-2)Man(a1-3)[Gal(b1-4)GlcNAc(b1-3)Gal(b1-4)GlcNAc(b1-2)Man(a1-6)]Man(b1-4)GlcNAc(b1-4)GlcNAc
Summary of the method: as §1

[17] = target: Gal(b1-4)GlcNAc(b1-3)Gal(b1-4)GlcNAc(b1-2)Man(a1-3)[Gal(b1-4)GlcNAc(b1-3)Gal(b1-4)GlcNAc(b1-2)Man(a1-6)]Man(b1-4)GlcNAc(b1-4)[Fuc(a1-6)]GlcNAc
Summary of the method: as §1

[18] = target: Gal(b1-4)GlcNAc(b1-3)Gal(b1-4)GlcNAc(b1-3)Gal(b1-4)GlcNAc(b1-2)[Gal(b1-4)GlcNAc(b1-3)Gal(b1-4)GlcNAc(b1-3)Gal(b1-4)GlcNAc(b1-6)]Man(a1-6)[Gal(b1-4)GlcNAc(b1-3)Gal(b1-4)GlcNAc(b1-3)Gal(b1-4)GlcNAc(b1-2)Man(a1-3)]Man(b1-4)GlcNAc(b1-4)[Fuc(a1-6)]GlcNAc
Summary of the method: as §1

[19] = target: Gal(b1-4)GlcNAc(b1-3)Gal(b1-4)GlcNAc(b1-3)Gal(b1-4)GlcNAc(b1-3)Gal(b1-4)GlcNAc(b1-2)Man(a1-3)[Gal(b1-4)GlcNAc(b1-3)Gal(b1-4)GlcNAc(b1-3)Gal(b1-4)GlcNAc(b1-3)Gal(b1-4)GlcNAc(b1-2)Man(a1-6)]Man(b1-4)GlcNAc(b1-4)GlcNAc
Summary of the method: as §1

B1: PX9961A-pdi-456-24-456 (Parabacteroides distasonis) (protein)
chain: KTSSTQLPTIDAISSVADLTNAVNGVYEQQATEVGSYGAEFTLLADLRSGDFQSISTVNHAGPMYRYQTGKNDEMVYSFYKLFYNSLARLNNVLAAAENLEGADVDILKGELYAMRALYHFDLARVFAKLPSTTDMNDLGIVLSTEVYPTDYIGTRATLQQTYDQILKDIETALPLLSKDKQTGHINYWGALAIRARAYLYLEKNKEALADCKEIIASSPYKLYTRDEYIGAWDKEGTNEAIFEILVTPNYNAQRNSIGYFTHASGYGECAATESFLEELAKHPGDIRTELFAKETDNGYDGTYPQKYKGRDGQIYVNNPKVVRLSEVYLIAAEAALKAGDTSAAAGYMNTLRKNRIENYTDVASITLDDILLERRLELFTEGHTAWDAWRNGKSVNNKFVGEVKPGDYRTIMAIPIGEITVSRGQLIQNPGY
[1]
  glycan array binding signal (z-score): -0.216
[2]
  glycan array binding signal (z-score): 0.178
[3]
  glycan array binding signal (z-score): 0.196
[4]
  glycan array binding signal (z-score): -0.148
[5]
  glycan array binding signal (z-score): -0.221
Fuc(a1-2)[Gal(a1-3)]Gal
  glycan array binding signal (z-score): 1.54
[6]
  glycan array binding signal (z-score): 0.753
[7]
  glycan array binding signal (z-score): -0.41
Fuc(a1-4)GlcNAc
  glycan array binding signal (z-score): 7.24
[8]
  glycan array binding signal (z-score): 0.21
[9]
  glycan array binding signal (z-score): 0.63
Gal(a1-3)GalNAc
  glycan array binding signal (z-score): -0.152
[10]
  glycan array binding signal (z-score): 0.514
[11]
  glycan array binding signal (z-score): 0.043
[12]
  glycan array binding signal (z-score): 1.83
[13]
  glycan array binding signal (z-score): -0.317
[14]
  glycan array binding signal (z-score): 2.12
[15]
  glycan array binding signal (z-score): -0.575
[16]
  glycan array binding signal (z-score): 2.2
[17]
  glycan array binding signal (z-score): 2.48
[18]
  glycan array binding signal (z-score): 2.11
[19]
  glycan array binding signal (z-score): 0.035
